± gives the standard deviation.

Experimental findings from the supplement of paper PMC10338343 are described below.
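Note: 1 nM active piRISC with 0.1 nM target library at 33 °C single turnover.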

The assay relates to MILI (PIWIL2) piRISC loaded with piRNA #1 (26 nt). The assay can be described thus: pre-steady-state target cleavage rate (min^-1); guide: piRNA #1 5'p-UGAGGUAGUAGGUUGUAUAGUAUCCA; MIWI and MILI are mouse PIWI proteins and EfPiwi is from a freshwater sponge; tags in brackets are library labels; higher = faster piRNA-guided slicing of the target. The conditions noted are these: auxiliary factor: 500 nM mouse GTSF1. In outline:
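The pre-steady-state cleavage rate was derived from a burst-and-steady-state fit of Cleave-'n-Seq data. For these assays, 1 nM active affinity-purified piRISC loaded with a single synthetic guide was mixed with […] a transcribed, DNA-blocked target RNA library in HEPES–potassium acetate buffer at 33 °C, with or without 500 nM GTSF1 partner protein, for 0–8 or 0–960 min. Sequencing counts of uncleaved targets were normalised to depth and to weakly complementary targets, and k3 was capped at 0.0001 min^-1 after three trials were pooled.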
Turning to GGAGACCUAUGAUAUGAAACUACUACCUCA, the “pre-steady-state target cleavage rate” value was less than 0.0001.
With GGAGACCUAUCUAUACAUCCUACAACCUCA the figure was 0.165 ± 0.014; with GGAGACCAUACAAUAGAACCUACUACCUCA, 0.179 ± 0.02.
On to GGAGACCAUACUAUACAACCUACUACACUCA, for which the “pre-steady-state target cleavage rate” value is 0.204 ± 0.027.
Under GGAGACCUAUCAAUACAACCUAGUACCUCA stands 0.00718 ± 0.0036; under GGAGACCUAUCUUUACAACCUUCUACCUCA, 0.00489 ± 0.0025; under GGAGACCUUACUUAACAACCUACUACCUCA, 0.101 ± 0.016.
For GGAGACCAUAGUAUUCAACCUACUACCUCA, the “pre-steady-state target cleavage rate” value amounted to 0.11 ± 0.013.
On to GGAGACCUAUGAUAACAAGCUACUACCUGA, for which the “pre-steady-state target cleavage rate” value amounted to 0.00722 ± 0.0035.
Under GGAGACCUAUGAUAUCAUCCUACUACCUCA stands 0.00256 ± 0.0016; under GGAGACCUAUGAUAACUUGCUACUACCUCA, less than 0.0001.
With GGAGACCUAUGAAUACAACCUACUAGCUCA the figure was 0.00444 ± 0.0022; with GGAGACCUAUGAUAUCAACUCUACUACCUCA, less than 0.0001.
GGAGACCUUACUAUACAACCUACAUGCUCA: the “pre-steady-state target cleavage rate” value was found to be 0.0591 ± 0.012.
Turning to GGAGUGCAUACUAAACAACCUACUACCUCA, the “pre-steady-state target cleavage rate” value was determined as 0.147 ± 0.011.
As for GGAGACCUAUCUAAACUACCUACUACCUCA, the “pre-steady-state target cleavage rate” value was determined as 0.051 ± 0.012.
Take GGAGACCUUACUAUAGAACCUACUACGUCA: the “pre-steady-state target cleavage rate” value stood at 0.0503 ± 0.012.
Under GGAGACCUAUGUAUACAACGUUCUACCUCA stands 0.00392 ± 0.0018; under GGAGACCAUACUAUCCAACCUACUACCUCA, 0.178 ± 0.017.
Under GGAGACCUAACUAUACAUCCUACAACCUCA stands 0.246 ± 0.033; under GGAGACCUAACUAUACAACCUACUACCGCA, 0.197 ± 0.038.
With GGAGACCUAUGUAUAGCAACCUACUACCUCA, the “pre-steady-state target cleavage rate” value came to 0.0101 ± 0.003.
GGAGACCUAUGAAAACAACCUACUACCUCA: the “pre-steady-state target cleavage rate” value worked out at 0.0037 ± 0.0033.
Turning to GGAGACCUUACUAUACAACCUAACUACCUCA, the “pre-steady-state target cleavage rate” value came out at 0.0162 ± 0.0034.
With GGAGACCAUACUAAACAACCUACUACCUGA, the “pre-steady-state target cleavage rate” value turned out to be 0.13 ± 0.018.
Consider GGAGACCAUACUAUUCAACCUUCUACCUCA, for which the “pre-steady-state target cleavage rate” value is 0.00695 ± 0.0026.
As to GGAGACCUAUCUAUACAACCUAGAACCUCA, the “pre-steady-state target cleavage rate” value worked out at 0.00829 ± 0.0026.
GGAGACCUAUGUAUACAACCUACUACGCUCA: the “pre-steady-state target cleavage rate” value was found to be 0.0944 ± 0.013.
Regarding GGAGACCUAUCUAUUCAACGUACUACCUCA, the “pre-steady-state target cleavage rate” value came to 0.00945 ± 0.003.
As to GGAGACCUAUCUAUACAACCUACUAACUCA, the “pre-steady-state target cleavage rate” value was 0.0846 ± 0.017.
As to GGAGACCUAUGUAUAGUUCCUACUACCUCA, the “pre-steady-state target cleavage rate” value turned out to be 0.00602 ± 0.0021.
With GGAGACCUAUCUAUACAAGCUUCUACCUCA the figure was 0.0321 ± 0.0061.
With GGAGACGAUACUAUACUACCUACUUCCUCA the figure was 0.101 ± 0.016.
Regarding GGAGACCUAUCUAUACAACCUACUUGCUCA, the “pre-steady-state target cleavage rate” value was determined as 0.109 ± 0.023.
With GGAGUGGAAACUAUUCAACCUACUACCUCA the figure was 0.192 ± 0.017; with GGAGACCUAUGUAUACCAACCUACUACCUCA, 0.00297 ± 0.003; with GGAGACCAUACUAUACAAGCUACUAGCUCA, 0.0756 ± 0.022.
In the case of GGAGACCUAUGUAUACAAGCUACUACCUCA, the “pre-steady-state target cleavage rate” value was found to be 0.147 ± 0.013.
With GGAGACCAUACUAUACAACCUUCAACCUCA, the “pre-steady-state target cleavage rate” value came out at 0.0066 ± 0.0029.
Take GGAGACCUAUGAAUACAACCUACUACUUCA: the “pre-steady-state target cleavage rate” value is 0.00709 ± 0.0022.
